Screens as filed in PubChem.
Peg3 prom inh: inhibitors of Peg3 promoter. HeLa PEG-Prom luciferase reporter, luminescence, overnight. inhibition, % at 20 µM. 1.7% of 360,000 active;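 active means inhibition of at least 50% at 20 µM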
EBV LMP1 NFkB: Epstein-Barr LMP1 NF-kappaB reporter inhibition; LMP1-induced NF-kappaB luciferase reporter cells, luminescence; AID 504558; inhibition, % at 12.5 µM; 0.69% of 350,000 active; in the data active means inhibition above about 41%;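 further: 0% = neutral control wells and 100% = reference inhibitor control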
PAX8 reporter: lowers PAX8-driven luciferase in RMG-I cells; AID 652154; inhibition, % at 12.6 µM; RMG-I TPO-luciferase reporter, SteadyGlo, 24 h; 1.2% of 360,000 active;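 active means mean replicate inhibition at least 60% with every replicate also reaching 60%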;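 further: luciferase light reporting Pax8 driven TPO promoter activity; plate controls were median of neutral control wells for no effect and mitoxantrone controls for full effect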
HIF-2a inh: blocks HIF-2a reporter activity; 786-0 RCC cells HIF-2a reporter, luciferase luminescence, overnight; inhibition, % at 18.8 µM; 0.72% of 360,000 active; AID 624352;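 active means inhibition of the luminescence signal of 40% or more relative to plate controls, in a single-dose primary screen at 18.75 µM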
Shn3 inh set2: inhibitors of Schnurri-3 3'UTR reporter in osteoblasts; 0.52% of 360,000 active; Clone20 osteoblast Shn3 3'UTR firefly luciferase, 24 h; inhibition, % at 12.5 µM;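 active means mean inhibition of at least 75% with every replicate also reaching 75%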;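 further: 0% = median of neutral control wells and 100% = pilot-screen positive control compound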
MITF TRPM1 inh: MITF TRPM1 promoter inhibition in SK-MEL-5 cells; SK-MEL-5 TRPM1 promoter luciferase, 24 h; inhibition, % at 12.5 µM; 0.83% of 330,000 active;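 active means mean inhibition across replicates of 60% or more, whatever share of single replicates reaches that level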
* marks the source's active call; other numbers are inactive results; x = no result shown. Hits are enriched below; roughly 2.8% of the tested compounds scored in any of these assays.

SMILES	Peg3 prom inh	EBV LMP1 NFkB	PAX8 reporter	HIF-2a inh	Shn3 inh set2	MITF TRPM1 inh
COc1ccc(NC(=O)N(C)C[C@H]2Oc3ccc(NC(=O)Nc4ccc5c(c4)OCO5)cc3CC(=O)N([C@H](C)CO)C[C@@H]2C)cc1	x	x	13	x	x	x
NC1=C(Cl)C(=O)c2ccccc2C1=O	-62	2	-3	-14	-2	95*
COc1ccc(C(=O)N/N=C/c2ccc(OC(=O)c3cccs3)cc2)cc1	-38	-6	101*	-30	-19	-11
O=C(Nc1nc2ccccc2[nH]1)c1ccc(F)cc1	-51	30	x	-87	-9	-8
COC(=O)c1ccccc1NC(=O)Nc1cc(C)ccn1	-26	10	-25	-6	-4	-7
O=S(=O)(c1ccccc1)c1nnn2c1nc(NC1CCN(Cc3ccccc3)CC1)c1cc(Cl)ccc12	55*	12	29	15	11	25
C[C@H](NC(=O)C[C@H]1CC[C@@H]2[C@H](COC[C@H](O)CN2C(=O)Nc2ccccc2)O1)c1ccccc1	x	x	-3	x	x	x
Cc1nc(Cl)c(C(=O)NCc2ccccc2)c(C)c1Cl	1	14	6	-6	11	-14
O=C(Nc1ccc(OCC(F)(F)C(F)F)c(C(F)(F)F)c1)c1ccccc1O	-60	23	100*	-177	79	63*
Cc1nnc(SCc2cnc(-c3ccc(C(C)C)cc3)s2)n1C	-98	43*	x	-51	-19	12
CC(C)c1ccc(C2C3=C(COC3=O)Nc3cc4c(cc32)OCO4)cc1 (centres undefined)	-14	-1	79*	26	34	39
C[C@@H]1CN([C@@H](C)CO)C(=O)Cc2cc(NS(=O)(=O)c3ccc(F)cc3)ccc2O[C@H]1CN(C)Cc1ccc2c(c1)OCO2	x	x	34	x	x	x
COc1ccc(CN(C)C[C@@H]2OCCCC[C@@H](C)Oc3ccc(NS(=O)(=O)c4ccc(C)cc4)cc3C(=O)N([C@H](C)CO)C[C@H]2C)cc1	x	x	31	x	x	x
O=C(C[C@@H]1CC[C@H](NS(=O)(=O)c2ccccc2)[C@@H](CO)O1)N1CCC(Cc2ccccc2)CC1	x	x	6	x	x	x
COc1cccc(C(Nc2ccccc2)c2ccc3ccc(C)nc3c2O)c1 (centres undefined)	x	x	66*	-98	x	x
COc1ccc(CNC(=O)c2c(C)oc3c2C(=O)c2ccccc2C3=O)cc1	102*	13	28	73*	76	104*
CCC(=O)N1[C@H](CN(CC)C(=O)c2ccccc2)[C@H](c2ccccc2)[C@@H]1CO	x	x	-7	x	x	x
Cc1ccc(C(=O)NNc2ncnc3c2cnn3C)cc1	3	-3	0	4	7	-9
CCOC(=O)c1c(C)[nH]c(C)c1C(=O)COC(=O)c1ccc([N+](=O)[O-])s1	9	-4	6	-4	-7	76*
COCCCn1c(C(=O)Nc2ccc3c(c2)OCO3)cc2c(=O)n3cccc(C)c3nc21	60*	27	2	-14	-12	x
COc1cc(N2CCCC2)c(OC)cc1/C=C(/C#N)c1ccc(F)cc1	7	1	x	3	4	3
COc1ccc(C)cc1NS(=O)(=O)c1ccc(NC(=O)CN(c2cc([N+](=O)[O-])ccc2C)S(C)(=O)=O)cc1	64*	-94	10	18	56	10
Cc1ccc(S(=O)(=O)Nc2ccc3c(c2)C(=O)N([C@H](C)CO)C[C@H](C)[C@H](CN(C)C(=O)Nc2ccc(F)cc2)O3)cc1	x	x	-11	x	x	x
O=C(NCC1CCCO1)C(=Cc1cccc([N+](=O)[O-])c1)C(=O)NCC1CCCO1 (centres undefined)	36	2	98*	39	-36	18
OC(CNCCC1C=Nc2ccccc21)Cn1c2ccc(Cl)cc2c2cc(Cl)ccc21 (centres undefined)	102*	-54	-11	14	93*	91*
SMILES	Peg3 prom inh	EBV LMP1 NFkB	PAX8 reporter	HIF-2a inh	Shn3 inh set2	MITF TRPM1 inh
Cc1ccc(S(=O)(=O)Nc2ccc3c(c2)C(=O)N([C@H](C)CO)C[C@@H](C)[C@H](CN(C)Cc2ccc(C(F)(F)F)cc2)OCCCC[C@H](C)O3)cc1	x	x	116*	x	x	x
O=S(=O)(NCC1CCCO1)c1cnc(Cl)c(Br)c1 (centres undefined)	1	-18	110*	11	-16	3
Cc1[nH]n(-c2cccc(Cl)c2)c(=O)c1C=NC12CN3CN(CN(C3)C1)C2	9	14	x	9	-16	-7
CO[C@@H]1CN(C)C(=O)c2cc(NC(=O)C3CCCC3)ccc2OC[C@@H](C)N(C)C[C@H]1C	x	x	-18	x	x	x
O=Cc1ccc(O)c2ncccc12	39	59*	x	9	70	63*
CC(C)NC(=O)N(C)C[C@@H]1OCCCC[C@@H](C)Oc2ccc(NC(=O)NC3CCCCC3)cc2C(=O)N([C@@H](C)CO)C[C@H]1C	x	x	-8	x	x	x
NC1=C(Cl)C(=O)c2ccc(S(N)(=O)=O)cc2C1=O	110*	88*	121*	97*	98*	96*
O=C(C=Cc1cccc(Cl)c1)c1ccccc1	102*	2	-76	-228	-21	-13
COc1ccc(Nc2nc(OC)nc(OC)n2)cc1	-14	-13	-27	-38	-16	-21
O=C(C[C@H]1CC[C@H](NC(=O)Nc2ccccc2F)[C@H](CO)O1)NCc1ccc(Cl)cc1	x	x	-14	x	x	x
C[C@@H]1CCCCO[C@H](CN(C)Cc2ccccc2)[C@@H](C)CN([C@H](C)CO)C(=O)c2cc(NS(=O)(=O)c3ccc(F)cc3)ccc2O1	x	x	-8	x	x	x
COc1ccc(C(=O)Nc2ccc(OCc3ccccc3)cc2)cc1[N+](=O)[O-]	16	15	x	-4	13	-1
COc1ccc(NC(=O)Nc2cccc3c2O[C@@H](CN(C)S(=O)(=O)c2ccccc2)[C@@H](C)CN([C@@H](C)CO)C3=O)cc1	x	x	-3	x	x	x
Cc1ccc(C)c(OCCCNCc2ccccc2)c1	-7	1	23	4	5	7
Cc1cccc(C(C)C)c1NC(=O)COC(=O)c1cccc(S(=O)(=O)N2CCc3ccccc3C2)c1	60*	-7	-4	17	-14	3
O=C(C[C@H]1C=C[C@@H](NC(=O)C2CCC2)[C@@H](CO)O1)NC1CCC1	x	x	-12	x	x	x
OC(CNCCc1ccc(C(F)(F)F)cc1)COc1cccc2ccccc12 (centres undefined)	90*	0	50	21	17	10
CNC(=O)CC1C(=O)N(c2ccc(OC)cc2)C(=S)N1NC(=O)c1cccc(F)c1 (centres undefined)	69*	x	12	2	10	x
